# Assay outcomes from PubChem.
# TDP1 cell CPT: growth inhibition of DT40 Tdp1-/-;hTDP1 cells with camptothecin (screen for TDP1 inhibitors). chicken DT40 Tdp1-/-;hTDP1 cells + 20 nM CPT, ATP luminescence, 48 h. Potency, µM (doses to about 46.2 µM), for inactives: top-dose activity change, negative = growth inhibition, actives largely listed as inhibitors. 420,000 compounds, 12% hits; note: % is set by controls: 0 for no effect and ±100 for the full control effect; nearly all actives have a fitted effect of over 55% in size
#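 Chicken DT40 Tdp1-/- cells complemented with human TDP1, 400 cells/well, exposed to compounds plus 20 nM camptothecin for at least 48 h at 37 C; viability read as ATP content by CellTiter-Glo luminescence.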
# DT40 TDP1 no CPT: qHTS for Inhibitors of human tyrosyl-DNA phosphodiesterase 1 (TDP1): qHTS in cells in absence of CPT. AID 686978, 2013. 420,000 compounds, 15% hits. Potency, µM (series often up to 46.2 µM), for inactives: at the top dose activity change, negative = growth inhibition, usual class: inhibitors. DT40 Tdp1-/- hTDP1 cells, no CPT, ATP luminescence, 48 h; note: % is set by controls: 0 for no effect and ±100 for the full control effect; nearly all actives have a fitted effect of over 55% in size
#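 Compound effects on proliferation are scored in DT40 Tdp1-/-;hTDP1 cells in the absence of CPT. ATP levels (CellTiter-Glo luminescence) are recorded after a ≥48 hr, 37 °C incubation.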
# TGFb SMAD3 inh: inhibitors of TGF-b signaling; HepG2 CAGA-GFP TGF-b/SMAD3 reporter, GFP fluorescence, 18 h; TGF-beta stimulated, 500 pg/mL final; Potency, µM (doses to about 46.1 µM), without a hit: top-dose activity, negative = inhibition, actives largely listed as inhibitors; 410,000 compounds, 1.2% hits; AID 588855; note: % is set by controls: 0 for no effect and ±100 for the full control effect; nearly all actives have a fitted effect of over 65% in size
#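 TGF-beta reporter screen: HEPG2 CAGA-GFP, 1% FBS, 500 pg/mL TGF-beta final, 18 h; per-cell GFP summed per well; curves fitted and categorized by class.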
# HepG2 viability: HepG2 cytotoxicity, counter-screen for TGF-b inhibitors; AID 588856; 410,000 compounds, 0.76% hits; Potency, µM (top dose mostly 46.1 µM), inactives show top-dose activity change, negative = cytotoxicity, actives largely listed as cytotoxic; HepG2 CAGA-GFP viability, ATP luminescence, 18 h
#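 HepG2 CAGA-GFP cells (1000/well, DMEM with 1% FBS) received compound, then TGF-beta at 500 pg/mL final, and were incubated 18 hours at 37 degrees C. Viability was read by CellTiter-Glo luminescence. Media-only wells were set as complete cell-killing and DMSO as no toxicity.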
# HT1080NT lethal: kills 2HG-producing HT-1080-NT fibrosarcoma cells | HT-1080-NT fibrosarcoma viability, CellTiter-Glo ATP luminescence, 48 h | Potency, µM (highest dose often 46.1 µM), for the others: at the top dose activity, negative = less viability, most hits filed as cytotoxic | 360,000 compounds, 1.6% hits;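 note: NT is the 2HG producing partner of a matched IDH1 knockdown line; 0% = DMSO-treated cells and -100% = media-only wells without cells; nearly all actives have a fitted effect of over 55% in size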
#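 Viability by CellTiter-Glo luminescence after 48 h compound exposure at 37C of HT-1080-NT cells (750/well, RPMI, 5% FBS). % activity scaled between DMSO wells and medium-only wells, then curve-fitted and categorized by curve class.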
# HT1080 IDH1KD tx: HT-1080 IDH1 knockdown cell toxicity (counter line). 360,000 compounds, 2% hits. Potency, µM (titrated, usually from 46.1 µM), for inactives: top-dose activity, negative = toxicity, hits mostly cytotoxic. HT-1080 IDH1 knockdown viability, ATP luminescence, 48 h;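 note: 0% = DMSO wells and -100% = cell-free medium wells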
#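 In this qHTS, HT-1080 cells depleted of IDH1 are exposed for 48 h at 37 °C to compound titrations. Toxicity is scored from CellTiter-Glo luminescence, with DMSO as full viability and medium alone as none.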
# Numbers without * were called inactive; u = inconclusive; x = not tested or not shown; [ ] = remark or other dose. Rows were chosen to be rich in hits. Some 17% of all compounds tested hit in one or more screens of this group. Calls come from the whole dose curve; as a rule, active = well fitted curve in the direction sought with a large enough effect; inconclusive = small, poorly fitted or top-dose-only effect, or another doubt; inactive = no such curve, though single readings can be large; an effect the other way counts as inactive or inconclusive. Potency is the fitted concentration of half-maximal effect.
SMILES,TDP1 cell CPT,DT40 TDP1 no CPT,TGFb SMAD3 inh,HepG2 viability,HT1080NT lethal,HT1080 IDH1KD tx
Cc1ccc(C)c(NC(=O)C(=O)NCCc2csc(-c3ccc(C(F)(F)F)cc3)n2)c1,-50%,u,0%,4%,x,x
COc1ccc(/C(N)=N/OC(=O)c2ccc(OC)c([N+](=O)[O-])c2)cc1OC,u,12µM*,11%,17%,-1%,-3%
O=C(Nc1ccccc1F)c1csc([C@@H]2C[C@H](O)[C@@H](CO)O2)n1,-14%,-2%,1%,5%,u,13%
CCc1ccccc1NC(=O)CNC(=O)c1cc(C2CC2)nn1-c1ccccc1,u,-18%,-8%,-1%,2%,1%
COc1ccccc1OCc1nc(C#N)c(N2CCCC2)o1,9%,-1%,15%,-23%,9%,9%
COc1ccc(CN2CCCC(N3CCN(c4cccc(Cl)c4)CC3)C2)cc1OC (centres undefined),u,23µM*,-10%,-66%,-7%,-3%
O=C(NC1CC1)c1cc2cc3ccccc3nc2s1,23µM*,u,2%,4%,10%,-6%
CC1CCN(C(=O)Cn2cc(SCC(=O)NCc3ccc(F)cc3)c3ccccc32)CC1,u,21µM*,u,-7%,x,x
Oc1c(Br)cc(/C=N/Nc2nncc3ccccc23)cc1Br,u,23µM*,-3%,-18%,11%,2%
CCCCCCCCN1C(=O)[C@H](CC(=O)NCCCOCCCC)C[C@@]2(C(=O)OCC)CCCC=C12,13µM*,16µM*,x,x,u,u
O=C(c1cnc2n(c1=O)CCS2)N1CCN(C(c2ccccc2)c2ccc(Cl)cc2)CC1 (centres undefined),12µM*,21µM*,-12%,-27%,-30%,-15%
COc1ccccc1C(=O)NCC(=O)OCC(=O)c1ccc2c(c1)-c1ccccc1C2,22%,-2%,-23%,1%,1%,9%
Oc1ccc(O)c(-c2cnns2)c1,15µM*,u,9%,-1%,-25%,-23%
CCOc1ccc(C(=O)N2CCC(c3ccncc3)CC2)cc1,13µM*,u,u,-18%,x,x
CCc1c(C(C)S(=O)(=O)c2ccc(C)cc2)[nH]c(=O)n1-c1ccc(C)cc1 (centres undefined),u,29µM*,-17%,-32%,6%,-2%
Cc1ccc(N(CC(=O)Nc2cc(C)ccc2C)S(=O)(=O)c2c(C)noc2C)cc1,u,23µM*,u,-30%,x,x
COc1ccccc1NS(=O)(=O)c1cc(NC(=O)CCNC(C)=O)ccc1N1CCCCC1,-22%,-23%,-9%,8%,-18%,-20%
Cc1ccc2c(CN3CCN(CCO)CC3)cc(=O)oc2c1,-11%,2%,10%,-3%,6%,5%
CN1CCC2CC1c1cc(-c3ccc(C(F)(F)F)cc3)ccc12 (centres undefined),u,u,u,-43%,3%,4%
Cc1nn(-c2ccccc2)c(N2CCCC2)c1/C=N/NC(=O)c1cc(-c2ccccn2)nc2ccccc12,21µM*,12µM*,3%,0%,-9%,-4%
Cn1c(=O)c(-c2ccccc2)nc2cnc(OCc3ccccc3)nc21,12%,-11%,x,x,x,x
Cc1ccn(-c2ccc(NC(=O)c3cccs3)cc2)n1,u,12µM*,-3%,-49%,u,u
Cc1ccc2nc(-c3cccs3)c(Nc3c(C)cccc3C)n2c1,23µM*,26µM*,u,-17%,x,x
CC1CCCN(c2nc3c(c(=O)n(C)c(=O)n3C)n2Cc2ccccc2)C1 (centres undefined),u,23µM*,-22%,-2%,12%,24%
CCOc1ccc2[nH]c(SCC(=O)OC)c([N+](=O)[O-])c2c1,6.5µM*,4.6µM*,11%,-25%,0%,-7%
SMILES,TDP1 cell CPT,DT40 TDP1 no CPT,TGFb SMAD3 inh,HepG2 viability,HT1080NT lethal,HT1080 IDH1KD tx
O=C1/C(=C\c2ccc3ccccc3c2)CCCc2ccccc21,u,u,0%,-17%,u,13µM*
CCOC(=O)C1CCN(S(=O)(=O)c2cc(Br)cc3c2N(C(C)=O)C(C)C3)CC1 (centres undefined),u,-24%,-1%,6%,7%,-10%
COc1ccc(S(=O)(=O)N2CCN(CC(=O)NCCc3cccs3)CC2)cc1,-14%,-12%,-1%,-7%,-7%,-3%
Cc1ccc(-c2nc3cc(Cl)ccc3o2)cc1NC(=O)COc1ccc(F)cc1,-28%,1%,-27%,-10%,x,x
CCn1ccc2c(OCC(=O)Nc3ccc(C)c(Cl)c3)cccc2c1=O,26µM*,16µM*,7.1µM*,-37%,x,x
CCN(CC)CCCNC(=O)c1cc(-c2ccc(O)cc2)on1,-4%,-13%,u,-13%,8%,10%
COc1cccc2sc3ccc(NCCC4CCCN4C)cc3c(=O)c12 (centres undefined),u,u,3%,-29%,-17%,-10%
COc1ccc(CN2CCC(n3cc(C(=O)N4CCCCC4)nn3)CC2)c(OC)c1,2%[9.04 µM],-23%,x,x,x,x
N/C(=N\OC(=O)Nc1ccccc1)c1ncc([N+](=O)[O-])s1,3.3µM*,8.2µM*,11µM*,8.9µM*,u,21µM*
COc1ccc(N2CCN(C(=O)c3cnc(N4CCOCC4)c4ccccc34)CC2)cc1,u,23µM*,20%,0%,x,x
Cc1ccc(S(=O)(=O)NN=C2CC3CCC2(C)C3(C)C)cc1 (centres undefined),u,u,-1%,-11%,-5%,-4%
Cc1cc(C)c(C#N)c(SC(F)F)n1,-7%,9%,4%,0%,-1%,20%
Cc1ccc(S(=O)(=O)c2c(C)cc(C)nc2N2CCCCC2)cc1,23µM*,18µM*,6%,-18%,-3%,1%
O=C(NNC(=S)NC(=O)c1cccnc1)c1ccc(Cl)cc1,23µM*,15µM*,-3%,-7%,-30%,u
CC(=O)Nc1cccc(-c2ccnc3c2CC(C(=O)NCc2ccc(N(C)C)cc2)O3)c1 (centres undefined),13µM*,18µM*,1%,-29%,u,u
COCCn1cnc2c(c1=O)c1nc3ccccc3nc1n2/N=C/c1ccc(OC)c(OC)c1,18µM*,16µM*,0%,-39%,12%,9%
COc1cccc(CNC(=O)c2ccc(CS(=O)(=O)Cc3ccc(C)cc3)o2)c1,1%,6%,1%,-6%,1%,0%
Cc1cccc(NC(=O)c2ccc(C(=O)Nc3cccc(C)c3C)cc2)c1C,-20%,3%,1%,4%,x,x
